Here are results for ten molecules from PubChem BioAssay.

Assay [1] is described as follows: inhibitors of TNFa-induced NFkB p65 translocation, primary screen, imaging, HUVEC, MLSMR starter and 10KST1 sets (AID 438;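 active = inhibition above 20% together with a positive visual image hit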;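 also: compound added about 3h40 before a 20 min TNFalpha stimulation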;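 as to inhibition: signal is the nuclear over cytoplasmic p65 intensity ratio per well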). Particulars: HUVEC TNFa-induced p65 nuclear translocation; cell count: measured here: nuclei count (cytotoxicity indicator), at 2.08 µM; inhibition: at 2 µM, stronger effect = higher value, 0% TNFa-plus-vehicle, 100% no-TNFa wells.
A short description of assay [2]: inhibitors of mutant huntingtin aggregation, primary screen, imaging, exon1htt(103Q)mCFP cells, high-content imaging (AID 483;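 active = visual image review flags a hit and inhibition of aggregation exceeds 20%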;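 also: compound exposure lasted 3 days before fixation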;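 as to nuclei count: percent of the per-plate median nuclei count of sample wells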). Particulars: exon1htt(103Q)mCFP cell line, aggregate imaging, at 2 µM; inhibition of aggregation: stronger effect = higher value; nuclei count: measured here: cell count, toxicity.
Assay [3] is described as follows: inhibitors of E-selectin induction by TNFa, primary screen, imaging, HUVEC, immunofluorescence, MLSMR starter and 10KST1 sets (AID 487;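 active = visually confirmed hit in the image check and inhibition above 20%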;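 as to inhibition: signal is fraction of cell area covered by stained E-selectin grains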;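 as to nuclei count: 100% = median nuclei count of all wells on the same plate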). Particulars: HUVEC TNFalpha-induced E-selectin immunofluorescence imaging, at 2 µM; inhibition: stronger effect = higher value; nuclei count: measured here: cell number, toxicity.
Assay [4] in a line: DUSP6 inhibitors restoring Erk phosphorylation by chemical complementation, primary imaging in DUSP6-transfected HeLa (AID 609;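 active = compounds giving at least 50% inhibition in the cell-based MKP-3 phosphatase rescue imaging test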;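 as to inhibition: phospho-Erk level distribution per well compared with pooled transfected vehicle control wells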). The settings on record: HeLa MKP-3 transfected, phospho-Erk imaging KS statistic, at 10 µM, cells stimulated with TPA for 15 min.
In assay [5] the target is Dual specificity protein phosphatase 6 (Homo sapiens) (UniProt Q16828). Described as above. The settings on record: HeLa MKP-3 transfected, phospho-Erk imaging KS statistic; at 10 µM; stronger effect = higher value; cells stimulated with TPA for 15 min.
The target of assay [6] is Voltage-gated potassium channel subunit beta-2 (Rattus norvegicus) (UniProt P62483). The assay is described as follows: KvBeta enzyme negative modulators, primary screen, biochemical, NADPH fluorescence (AID 622;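 active = fluorescence slope higher than the sample average by over 3 SD, cut at about -0.22 in these data, passing the limit was not always enough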;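 also: slope of raw intensity against log time taken from 70 to 1610 s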). Particulars: recombinant KvBeta, 4-cyanobenzaldehyde reduction, at 10 µM, stronger effect = higher value.
The target is the same in assay [7]. Description: KvBeta positive modulators, primary screen, biochemical, NADPH fluorescence (AID 623;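 active = NADPH fluorescence slope more negative than the mean of all samples by about 3 SD, 99.7% confidence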;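 also: fluorescence intensity change per second fitted from 20 to 320 s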). The settings on record: Recombinant KvBeta, NADPH fluorescence decrease slope, 10 min; at 10 µM; stronger effect = lower value.
Assay [8] concerns the target Alpha-2C adrenergic receptor (Homo sapiens) (UniProt P18825). Description: modulators of alpha2C/GIRK thallium flux, primary screen, cell-based, HEK293 alpha2C/GIRK1/2 (AID 624;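 active = fluorescence slope after compound addition differing from the mean of all screened samples at 99.7% confidence, in either direction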;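 also: slope of fluorescence ratio to pre-addition baseline per second over 15 to 24 s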). Particulars: thallium flux BTC fluorescence, at 10 µM, actives lie on both sides.
A short description of assay [9]: inhibitors of larval lipid processing in zebrafish, primary screen, whole organism, PED6 fluorescence, gall bladder and intestine (AID 686;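 active = a full or partial loss of lipid-probe fluorescence in the fish gall bladder, intestine or both, judged by eye; inactive = no fluorescence loss, or compound toxic to the fish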;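 also: larvae 5 to 7 days old with five fish per well; signal comes from phospholipase A2 cleavage of quenched PED6 carried via bile; overnight exposure to compound and PED6 before scoring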). The settings on record: Zebrafish larvae PED6 lipid processing, fluorescence scoring; screened at 20 µM (by protocol).
Assay [10] is described as follows: inhibitors of Chlamydomonas gravitaxis, primary screen, whole organism, Chlamydomonas reinhardtii, WT vs cilia-less mutant, absorbance, 96-well (AID 463189).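 Also: 0% = wild type cc124 cells in DMSO and 100% = ciliumless bld1 mutant cells.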 Particulars: OD600 absorbance, 2 days, at 10 µM, stronger effect = higher value.
The nature of assay [11]: inhibitors of Sendai virus-induced IRF3 signaling, primary screen, TLR/RLR signaling modifier project, cell-based, Sendai virus stimulus, luciferase, 10K MLSCN set (AID 602276;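 active = inhibition at or above 50% at 10 µM; inactive = inhibition below 50%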;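 also: firefly luciferase from ISG56 promoter only with Renilla not read in this screen; 0% = Sendai virus plus DMSO and 100% = medium plus DMSO without virus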). Particulars: HEK293 RL24 IRF3 luciferase reporter, at 10 µM, stronger effect = higher value.
Assay [12] can be described thus: inhibitors of poly I:C-induced TLR3 signaling, primary screen, cell-based, poly I:C stimulus, luciferase, 10K MLSCN set (AID 602277;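 active = inhibition of the reporter signal at or above 50%; inactive = inhibition below 50%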). Particulars: HEK293-TLR3 RL24 IRF3 luciferase reporter, at 10 µM, stronger effect = higher value. For orientation: Reporter assays use an easily measured gene product as a stand-in for the process of interest.
Where [13] appears, read: measured here: cell density z-score.
The mark [14] stands for this setting: measured here: nuclear c-Myc green intensity z-score.
Where [15] appears, read: measured here: nuclear pErk red intensity z-score, stronger effect = higher value.

“And” between values parts separate entries of the source, which are not always exact repeats. Identical values can stand only once. The source made the active and inactive calls.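 The calls were made as follows, unless noted: active = inhibition at or above 50% relative to wild type and mutant plate controls; inactive = inhibition below 50%.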

Sequence of Dual specificity protein phosphatase 6 (Homo sapiens) (Q16828 whole entry, looked up): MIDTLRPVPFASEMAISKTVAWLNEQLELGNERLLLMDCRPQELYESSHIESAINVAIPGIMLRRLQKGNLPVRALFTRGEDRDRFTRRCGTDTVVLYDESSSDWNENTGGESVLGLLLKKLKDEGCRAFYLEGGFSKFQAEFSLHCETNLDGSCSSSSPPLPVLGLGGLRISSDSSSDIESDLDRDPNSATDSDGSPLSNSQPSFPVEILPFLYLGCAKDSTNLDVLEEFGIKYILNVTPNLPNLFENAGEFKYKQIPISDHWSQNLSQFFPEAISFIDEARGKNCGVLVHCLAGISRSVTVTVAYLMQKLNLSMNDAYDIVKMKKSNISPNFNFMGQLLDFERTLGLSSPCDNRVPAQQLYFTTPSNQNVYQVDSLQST
Sequence of Voltage-gated potassium channel subunit beta-2 (Rattus norvegicus) (P62483 whole entry, looked up): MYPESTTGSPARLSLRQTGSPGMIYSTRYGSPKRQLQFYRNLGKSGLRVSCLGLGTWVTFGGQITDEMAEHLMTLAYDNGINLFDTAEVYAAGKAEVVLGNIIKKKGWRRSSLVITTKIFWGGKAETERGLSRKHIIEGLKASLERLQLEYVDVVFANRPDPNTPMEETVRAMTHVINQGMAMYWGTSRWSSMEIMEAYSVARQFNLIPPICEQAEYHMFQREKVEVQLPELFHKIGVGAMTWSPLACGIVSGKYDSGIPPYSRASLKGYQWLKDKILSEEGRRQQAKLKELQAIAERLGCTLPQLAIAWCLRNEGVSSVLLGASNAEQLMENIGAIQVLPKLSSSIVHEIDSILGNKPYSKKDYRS
Sequence of Alpha-2C adrenergic receptor (Homo sapiens) (P18825 whole entry, looked up): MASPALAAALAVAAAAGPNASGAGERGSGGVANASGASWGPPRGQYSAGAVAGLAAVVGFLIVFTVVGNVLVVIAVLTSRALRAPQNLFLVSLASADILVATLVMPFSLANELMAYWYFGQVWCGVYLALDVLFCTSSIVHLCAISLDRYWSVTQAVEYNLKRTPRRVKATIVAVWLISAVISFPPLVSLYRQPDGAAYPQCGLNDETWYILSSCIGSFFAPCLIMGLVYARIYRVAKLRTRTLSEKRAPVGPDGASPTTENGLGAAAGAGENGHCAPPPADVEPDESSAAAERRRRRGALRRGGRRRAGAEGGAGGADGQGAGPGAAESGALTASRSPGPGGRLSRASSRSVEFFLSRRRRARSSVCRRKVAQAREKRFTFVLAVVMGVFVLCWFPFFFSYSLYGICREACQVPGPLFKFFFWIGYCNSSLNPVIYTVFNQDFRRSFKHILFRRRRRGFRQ

As a reminder, the inhibition is the relative decrease from the control value, in per cent. `CN(Cc1ccccc1)Cc1c[nH]c2ccccc12`: the cell count in [1] is 531. For the same molecule, the inhibition was -15.1% (inactive) in assay [1]; -35.1% (inactive) in [3]; -4.27% (inactive) in assay [5]; 22.7% (inactive) in [10]; 13.3% (inactive) in assay [11]; 24.2% (inactive) in assay [12]. Also, the inhibition of aggregation in assay [2] was -1% (inactive). In addition, the nuclei count in assay [2] is 83.3%; in assay [3], 121%. The z-score in assay [4] (setting [13]) is -0.293; in assay [4] (setting [14]), -1.22; in assay [4] (setting [15]), -1.11. Besides, the fluorescence slope in [6] was -0.409 (inactive). In assay [7], the NADPH fluorescence slope was -4.2e-05 (inactive). For the same molecule, in [8], the slope is 0.00379 (inactive). Besides, the outcome in assay [9] was inactive.
Consider `CCOC(=O)c1[nH]c2ccc(Br)cc2c1NC(=O)CCN1CCC(C(=O)OCC)CC1`, for which the cell count in assay [1] stood at 566. Moreover, the inhibition in assay [1] is -16.7% (inactive); in [3], -91.6% (inactive); in assay [5], -0.674% (inactive); in assay [10], 15.3% (inactive); in assay [11], 7.83% (inactive); in [12] it was -1.42% (inactive). The inhibition of aggregation in [2] is 2.2% (inactive). Also, the figures for the nuclei count in assay [2] and in assay [3] were 96.4% and 130%, respectively. For the same molecule, the z-score in assay [4] (setting [13]) was 1.13; in assay [4] (setting [14]) it was -1.08; in assay [4] (setting [15]) it was 0.103. Further, the fluorescence slope in assay [6] was -0.523 (inactive). For the same molecule, in assay [7], the NADPH fluorescence slope was -2.9e-05 (inactive). Further, the slope in [8] was 0.00522 (inactive). Also, the call in [9] was inactive.
Regarding `COc1ccc2c(c1OC)C(=O)O[C@@H]2[C@H]1c2c(cc3c(c2OC)OCO3)CCN1C`, in assay [1], the cell count came to 567. Also, the inhibition is 1.8% (inactive) in assay [1]; -22.4% (inactive) in assay [3]; 23.4% (inactive) in assay [5]; -5.91% (inactive) and 3.65% (inactive) in [10]; 0.328% (inactive) in [11]; 32.2% (inactive) in assay [12]. Further, in assay [2], the inhibition of aggregation is 0.2% (inactive). Besides, the nuclei count was determined as 97.2% in [2] and 112% in assay [3]. Further, the z-score in assay [4] (setting [13]) is 0.15; in [4] (setting [14]) it was -0.163; in assay [4] (setting [15]), -0.0552. Further, the fluorescence slope in [6] is -0.46 (inactive). Moreover, the NADPH fluorescence slope in assay [7] is -6.4e-05 (inactive). Moreover, in [8], the slope was 0.00541 (inactive). In assay [9], the molecule was classed as inactive.
On to `CC(=O)Oc1cccc2c1C(=O)c1c(OC(C)=O)cc(C(=O)O)cc1C2=O`, for which the cell count in assay [1] came out at 646. The inhibition was 3.9% (inactive) in assay [1]; -52.7% (inactive) in assay [3]; -9.66% (inactive) in [5]; -7.39% (inactive) in assay [10]; 4.71% (inactive) in [11]; 26.5% (inactive) in assay [12]. Also, the inhibition of aggregation in [2] is 6.8% (inactive). The values for the nuclei count in [2] and in assay [3] were 105% and 124%, respectively. Moreover, the figures for the z-score in assay [4] (setting [13]), in [4] (setting [14]) and in assay [4] (setting [15]) were -1.09, -1.04 and -0.102, respectively. In addition, in [6], the fluorescence slope was -0.438 (inactive). Moreover, the NADPH fluorescence slope in assay [7] was -4.5e-05 (inactive). The slope in [8] was 0.00622 (inactive). In addition, the result in assay [9] was inactive.
Regarding `Cc1nc2ccccn2c(=O)c1CCN1CCC(C(=O)c2ccc(F)cc2)CC1`, the cell count in [1] was determined as 712. The inhibition in assay [1] is 2.4% (inactive); in assay [3] it was -63.6% (inactive); in assay [5], 19% (inactive); in assay [10], 0.607% (inactive) and -12.6% (inactive); in assay [11], 19.4% (inactive); in assay [12], 35.8% (inactive). For the same molecule, in [2], the inhibition of aggregation was -22.1% (inactive). For the same molecule, the nuclei count was determined as 103% in assay [2] and 126% in [3]. In addition, the z-score is 2.25 in assay [4] (setting [13]), 1.22 in assay [4] (setting [14]) and -0.61 in assay [4] (setting [15]). For the same molecule, in assay [6], the fluorescence slope was -0.464 (inactive). The NADPH fluorescence slope in assay [7] was 1.2e-06 (inactive). Also, the slope in [8] is 0.00457 (inactive). Besides, in assay [9], the outcome was inactive.
For the molecule `CCCOc1cccc(-c2nnc(N)s2)c1`, in [1], the cell count was 605. The inhibition in assay [1] is -3.6% (inactive); in assay [3], -83.5% (inactive); in assay [5], -11.5% (inactive); in [10], -3.59% (inactive); in [11], -30.1% (inactive); in [12] it was -65.7% (inactive). Also, the inhibition of aggregation in assay [2] was -31.3% (inactive). The nuclei count stood at 108% in [2] and 111% in assay [3]. Also, the z-score is 0.352 in assay [4] (setting [13]), -0.262 in assay [4] (setting [14]) and -0.207 in [4] (setting [15]). The fluorescence slope in assay [6] is -0.443 (inactive). The NADPH fluorescence slope in [7] is -5.5e-05 (inactive). The slope in [8] was 0.00934 (inactive). Moreover, the result in assay [9] was inactive.
As for `COc1ccc(-n2c(SCC(N)=O)nc3sc4c(c3c2=O)CCN(C)C4)cc1`, the cell count in assay [1] came to 537. The inhibition in assay [1] is -5.6% (inactive); in [3], -51.4% (inactive); in assay [5], -2.69% (inactive); in assay [10], -8.09% (inactive); in assay [11], -4.01% (inactive); in [12], 0.612% (inactive). Also, the inhibition of aggregation in assay [2] is 32% (inactive). The nuclei count amounted to 58% in assay [2] and 134% in assay [3]. The values for the z-score in [4] (setting [13]), in [4] (setting [14]) and in [4] (setting [15]) were -0.15, 1.95 and -0.53, respectively. Further, the fluorescence slope in assay [6] is -0.305 (inactive). The NADPH fluorescence slope in [7] was -1.8e-06 (inactive). Moreover, in assay [8], the slope is 0.00454 (inactive). Also, in assay [9], the molecule was called inactive.
As to `O=[N+]([O-])c1cccc2cn[nH]c12`, in assay [1], the cell count is 615. The inhibition is 1.2% (inactive) in assay [1]; -87% (inactive) in assay [3]; 3.45% (inactive) in assay [5]; 4.7% (inactive) and 1.19% (inactive) in assay [10]; 15.9% (inactive) in assay [11]; 50.4% (active) in assay [12]. In assay [2], the inhibition of aggregation was 15.8% (inactive). Besides, the figures for the nuclei count in assay [2] and in assay [3] were 81.4% and 116%, respectively. The values for the z-score in [4] (setting [13]), in [4] (setting [14]) and in assay [4] (setting [15]) were 2.27, -1.27 and -1.46, respectively. Besides, the fluorescence slope in assay [6] is -0.448 (inactive). Besides, the NADPH fluorescence slope in assay [7] is -7.3e-05 (inactive). Also, the slope in assay [8] is 0.00537 (inactive). The outcome in assay [9] was inactive.
On to `CCOC(=O)c1c(C(F)(F)C(F)(F)C(F)(F)C(F)(F)F)n[nH]c1C`, for which the cell count in [1] came out at 532. Also, the inhibition was -3.7% (inactive) in assay [1]; -78.6% (inactive) in assay [3]; 11.3% (inactive) in [5]; 17.6% (inactive) in assay [10]; 17.2% (inactive) in assay [11]; 24.6% (inactive) in assay [12]. Moreover, the inhibition of aggregation in [2] was 10.3% (inactive). The nuclei count in assay [2] worked out at 97.3%; in assay [3], 128%. Moreover, the z-score in assay [4] (setting [13]) was -0.312; in [4] (setting [14]), 0.0825; in [4] (setting [15]), -0.449. The fluorescence slope in assay [6] is -0.521 (inactive). In addition, the NADPH fluorescence slope in assay [7] is -9.8e-05 (inactive). Also, the slope in [8] is 0.00424 (inactive). In addition, the molecule was called inactive in [9].
In the case of `CCC(=O)N[C@@H]1CC(C(C)(C)NC(=O)CC)CC=C1C` (stereo not given in full), in assay [1], the cell count was 537. In addition, the inhibition is -16.4% (inactive) in [1]; -21.9% (inactive) in assay [3]; -6.06% (inactive) in [5]; 6.4% (inactive) in assay [10]; 18.2% (inactive) in [11]; 18.8% (inactive) in assay [12]. Also, the inhibition of aggregation in [2] was -10.9% (inactive). The values for the nuclei count in assay [2] and in assay [3] were 110% and 137%, respectively. The z-score is -0.93 in [4] (setting [13]), 0.526 in [4] (setting [14]) and -0.616 in assay [4] (setting [15]). Besides, the fluorescence slope in assay [6] was -0.349 (inactive). For the same molecule, the NADPH fluorescence slope in assay [7] is -1e-06 (inactive). Besides, the slope in assay [8] is 0.00698 (inactive). In addition, in assay [9], the molecule was called inactive.
